Measured values reported in PubChem BioAssay (NCATS).
Inconclusive results are not listed. Entries that show only a call come without a potency. Calls of active or inactive are those of the source. Calls follow the shape of the dose curve; as a rule, active = well fitted inhibition curve with a large enough effect; inconclusive = small, poorly fitted or top-dose-only effect; inactive = flat fitted curve, though single readings scatter.

target: Calcium and integrin-binding protein 1 (Homo sapiens) (UniProt Q99828); assay: Primary qHTS for Identification of Calcium Integrin Binding Protein 1 (CIB1) Competitor (AID 1508620); conditions: CIB1-GST / FITC-alphaIIb peptide fluorescence polarization; series mostly up to 57.7 µM;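 also: GST tagged CIB1 binding a fluorescein labelled alphaIIb integrin peptide tracer; top concentration of the series differs between compounds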
Sequence (Q99828 whole entry, looked up): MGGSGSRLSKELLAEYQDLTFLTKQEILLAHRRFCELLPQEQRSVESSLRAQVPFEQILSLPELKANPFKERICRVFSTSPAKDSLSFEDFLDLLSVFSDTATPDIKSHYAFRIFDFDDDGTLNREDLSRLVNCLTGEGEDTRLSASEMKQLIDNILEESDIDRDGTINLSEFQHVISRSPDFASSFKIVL
Summary of the method: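 Fluorescence polarization competition: CIB1-GST (1 uM final) preincubated with compound 15 min at room temperature, then FITC-labeled alphaIIb peptide (100 nM final) added for another 15 min. Polarization read at Ex 480/Em 540.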

Structure (SMILES)	Potency
C=C1CC2C(C)(CCC(=O)O)C(C(C)(C)O)CCC2(C)C2(C(=O)OC)C(=O)C(C)(O)C(=O)C12C (stereo not drawn)	inactive
C[C@@H]1O[C@@H](OC2C(CO)OC(OCC3OC(OC(=O)[C@]45CCC(C)(C)CC4C4=CCC6[C@@]7(C)CC[C@@H](O)[C@](C)(C(=O)O)C7CC[C@@]6(C)[C@]4(C)CC5)C(O)C(O)C3O)C(O)C2O)[C@H](O)[C@H](O)[C@H]1O (stereo partly drawn)	inactive
Cc1cc(O[C@@H]2O[C@H](COC(=O)CC(=O)O)[C@@H](O)[C@H](O)[C@H]2O)c(C(C)C)cc1O	inactive
CC1=C2CC3C(CCC3(C)O)C(C)(O)CC2OC1=O (stereo not drawn)	inactive
OCC1OC(Oc2cc(O)cc(/C=C/c3ccc(OC4OC(CO)C(O)C(O)C4O)cc3O)c2)C(O)C(O)C1O (stereo not drawn)	inactive
C[C@]1(OC(=O)/C=C/c2ccc(O)cc2)C[C@@H](O)[C@]2(O)C=CO[C@@H](O[C@@H]3O[C@H](CO)[C@@H](O)[C@H](O)[C@H]3O)C12 (stereo partly drawn)	inactive
COc1cc(O)cc(C)c1C(=O)O[C@H]1[C@@H](O)[C@@H](n2ccc(=O)[nH]c2=O)O[C@@H]1CO	inactive
C/C=C1/C[N+](C)([O-])C2Cc3c([nH]c4ccccc34)C(=O)CC1C2C(=O)OC (stereo not drawn)	inactive
